In ChEMBL document CHEMBL2218924, “A broad activity screen in support of a chemogenomic map for kinase signalling research and drug discovery” (Biochem J, 2013):

How the values were obtained:
[1] = target: Serine/threonine-protein kinase SIK1 (Homo sapiens) (UniProt P57059); settings: at 10 µM
[2] = target: SRSF protein kinase 1 (Homo sapiens) (UniProt Q96SB4); settings: at 1 µM
[3] = target: T1, Serine/threonine-protein kinase TAO1 (Homo sapiens) (UniProt Q7L7X3); settings: at 1 µM
T1 sequence (whole entry): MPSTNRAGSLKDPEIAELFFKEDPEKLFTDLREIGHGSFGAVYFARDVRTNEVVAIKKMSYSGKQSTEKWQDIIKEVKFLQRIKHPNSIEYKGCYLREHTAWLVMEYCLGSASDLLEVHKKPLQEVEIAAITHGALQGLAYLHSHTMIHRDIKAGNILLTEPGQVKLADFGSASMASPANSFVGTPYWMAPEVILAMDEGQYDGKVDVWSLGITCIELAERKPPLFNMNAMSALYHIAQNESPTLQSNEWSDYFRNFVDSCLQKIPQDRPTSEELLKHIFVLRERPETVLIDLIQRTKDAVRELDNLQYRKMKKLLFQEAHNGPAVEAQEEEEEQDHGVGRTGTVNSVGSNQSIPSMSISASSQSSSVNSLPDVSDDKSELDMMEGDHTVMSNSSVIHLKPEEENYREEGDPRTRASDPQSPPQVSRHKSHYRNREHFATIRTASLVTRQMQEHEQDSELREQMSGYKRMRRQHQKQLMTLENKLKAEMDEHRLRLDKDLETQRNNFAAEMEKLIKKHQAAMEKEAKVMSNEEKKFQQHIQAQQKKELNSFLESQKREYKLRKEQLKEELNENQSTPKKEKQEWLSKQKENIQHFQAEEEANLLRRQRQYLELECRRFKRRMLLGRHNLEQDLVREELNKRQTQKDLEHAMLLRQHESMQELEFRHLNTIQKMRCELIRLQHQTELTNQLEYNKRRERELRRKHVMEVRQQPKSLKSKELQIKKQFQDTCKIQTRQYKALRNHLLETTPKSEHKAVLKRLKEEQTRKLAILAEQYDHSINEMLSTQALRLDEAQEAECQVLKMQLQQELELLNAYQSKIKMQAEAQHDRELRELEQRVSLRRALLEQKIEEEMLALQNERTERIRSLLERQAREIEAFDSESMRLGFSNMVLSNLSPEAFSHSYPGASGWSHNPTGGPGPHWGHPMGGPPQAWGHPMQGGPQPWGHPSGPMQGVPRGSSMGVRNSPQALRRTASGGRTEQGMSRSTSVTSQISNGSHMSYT

[4] = target: T1, Serine/threonine-protein kinase TAO1 (Homo sapiens); settings: at 10 µM
[5] = target: T2, Serine/threonine-protein kinase TBK1 (Homo sapiens) (UniProt Q9UHD2); settings: at 1 µM
T2 sequence (whole entry): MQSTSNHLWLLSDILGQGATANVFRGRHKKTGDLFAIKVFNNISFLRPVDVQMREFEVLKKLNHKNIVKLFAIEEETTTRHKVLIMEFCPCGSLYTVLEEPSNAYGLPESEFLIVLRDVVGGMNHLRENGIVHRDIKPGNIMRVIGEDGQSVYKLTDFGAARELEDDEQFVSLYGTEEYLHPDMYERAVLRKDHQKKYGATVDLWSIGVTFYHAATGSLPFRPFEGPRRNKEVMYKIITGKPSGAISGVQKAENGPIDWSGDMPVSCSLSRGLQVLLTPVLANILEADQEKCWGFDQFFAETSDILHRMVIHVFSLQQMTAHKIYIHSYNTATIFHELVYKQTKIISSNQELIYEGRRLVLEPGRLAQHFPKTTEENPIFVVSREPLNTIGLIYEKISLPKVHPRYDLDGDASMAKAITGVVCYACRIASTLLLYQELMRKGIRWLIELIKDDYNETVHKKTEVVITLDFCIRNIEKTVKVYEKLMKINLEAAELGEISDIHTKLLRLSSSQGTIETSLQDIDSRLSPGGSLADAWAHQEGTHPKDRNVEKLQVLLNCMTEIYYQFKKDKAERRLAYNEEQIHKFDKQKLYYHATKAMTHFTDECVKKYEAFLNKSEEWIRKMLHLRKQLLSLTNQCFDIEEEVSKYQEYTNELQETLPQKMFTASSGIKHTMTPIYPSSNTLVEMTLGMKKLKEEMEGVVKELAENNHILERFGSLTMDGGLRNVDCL

[6] = target: Tyrosine-protein kinase SYK (Homo sapiens) (UniProt P43405); settings: at 1 µM
[7] = target: Tyrosine-protein kinase SYK (Homo sapiens) (UniProt P43405); settings: at 10 µM
[8] = target: SRSF protein kinase 1 (Homo sapiens) (UniProt Q96SB4); settings: at 10 µM
[9] = target: SRSF protein kinase 2 (Homo sapiens) (UniProt P78362); settings: at 1 µM
Chain of SRSF protein kinase 2 (Homo sapiens) (P78362 whole entry, looked up): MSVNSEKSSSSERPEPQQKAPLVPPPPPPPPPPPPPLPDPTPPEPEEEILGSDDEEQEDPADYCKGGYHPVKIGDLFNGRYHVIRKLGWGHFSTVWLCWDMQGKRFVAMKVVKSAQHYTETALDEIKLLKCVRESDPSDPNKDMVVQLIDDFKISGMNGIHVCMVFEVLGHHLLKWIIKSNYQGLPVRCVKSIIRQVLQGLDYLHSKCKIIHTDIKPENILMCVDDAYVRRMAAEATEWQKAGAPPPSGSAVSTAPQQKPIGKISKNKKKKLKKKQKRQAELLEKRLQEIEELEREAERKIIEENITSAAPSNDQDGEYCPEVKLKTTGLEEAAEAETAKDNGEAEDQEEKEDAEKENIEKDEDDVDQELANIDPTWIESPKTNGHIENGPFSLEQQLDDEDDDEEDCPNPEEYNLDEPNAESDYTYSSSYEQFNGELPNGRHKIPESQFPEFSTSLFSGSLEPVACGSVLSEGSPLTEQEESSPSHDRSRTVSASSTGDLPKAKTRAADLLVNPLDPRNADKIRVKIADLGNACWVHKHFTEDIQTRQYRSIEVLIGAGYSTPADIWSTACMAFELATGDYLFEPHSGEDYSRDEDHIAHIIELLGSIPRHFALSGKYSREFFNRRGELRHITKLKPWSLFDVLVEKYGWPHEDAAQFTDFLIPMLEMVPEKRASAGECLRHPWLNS

[10] = target: SRSF protein kinase 2 (Homo sapiens) (UniProt P78362); settings: at 10 µM
[11] = target: Serine/threonine-protein kinase 33 (Homo sapiens) (UniProt Q9BYT3); settings: at 1 µM
Chain of Serine/threonine-protein kinase 33 (Homo sapiens) (Q9BYT3 whole entry, looked up): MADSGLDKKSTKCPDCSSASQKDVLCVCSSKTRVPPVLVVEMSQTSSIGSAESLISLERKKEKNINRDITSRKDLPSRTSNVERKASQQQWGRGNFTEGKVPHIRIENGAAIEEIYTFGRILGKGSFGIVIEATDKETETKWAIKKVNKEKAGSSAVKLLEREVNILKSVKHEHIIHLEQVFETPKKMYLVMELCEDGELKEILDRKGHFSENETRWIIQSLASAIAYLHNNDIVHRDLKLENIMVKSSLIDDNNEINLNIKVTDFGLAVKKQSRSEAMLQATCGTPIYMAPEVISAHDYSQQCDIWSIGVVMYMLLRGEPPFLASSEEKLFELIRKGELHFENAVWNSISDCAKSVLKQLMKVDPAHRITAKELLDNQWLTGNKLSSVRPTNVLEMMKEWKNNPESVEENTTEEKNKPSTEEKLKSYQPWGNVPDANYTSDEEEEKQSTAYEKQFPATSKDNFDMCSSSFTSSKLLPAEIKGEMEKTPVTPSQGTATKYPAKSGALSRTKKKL

[12] = target: Serine/threonine-protein kinase 33 (Homo sapiens) (UniProt Q9BYT3); settings: at 10 µM
[13] = target: Serine/threonine-protein kinase PLK2 (Homo sapiens) (UniProt Q9NYY3); settings: at 1 µM
Chain of Serine/threonine-protein kinase PLK2 (Homo sapiens) (Q9NYY3 whole entry, looked up): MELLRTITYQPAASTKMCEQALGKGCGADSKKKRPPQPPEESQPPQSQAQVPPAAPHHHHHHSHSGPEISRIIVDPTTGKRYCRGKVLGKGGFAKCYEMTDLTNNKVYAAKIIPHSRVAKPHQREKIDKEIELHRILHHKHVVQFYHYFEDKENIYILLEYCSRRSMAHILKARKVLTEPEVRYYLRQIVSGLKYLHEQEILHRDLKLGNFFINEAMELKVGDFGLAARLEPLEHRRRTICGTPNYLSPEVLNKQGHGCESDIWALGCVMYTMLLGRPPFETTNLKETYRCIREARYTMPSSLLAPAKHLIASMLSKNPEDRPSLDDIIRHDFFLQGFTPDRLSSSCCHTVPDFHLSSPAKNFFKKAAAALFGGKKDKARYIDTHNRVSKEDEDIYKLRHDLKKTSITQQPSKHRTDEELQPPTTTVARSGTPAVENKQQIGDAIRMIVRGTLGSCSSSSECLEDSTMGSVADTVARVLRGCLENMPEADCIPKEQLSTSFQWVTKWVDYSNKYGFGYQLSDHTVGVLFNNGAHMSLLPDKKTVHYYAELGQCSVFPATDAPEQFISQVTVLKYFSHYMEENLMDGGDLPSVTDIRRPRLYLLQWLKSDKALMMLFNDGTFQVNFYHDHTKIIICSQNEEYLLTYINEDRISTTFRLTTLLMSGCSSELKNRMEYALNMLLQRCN

[14] = target: Serine/threonine-protein kinase PLK2 (Homo sapiens) (UniProt Q9NYY3); settings: at 10 µM
[15] = target: T3, Mitogen-activated protein kinase kinase kinase 7 (Homo sapiens) (UniProt O43318); settings: at 1 µM
T3 sequence (whole entry): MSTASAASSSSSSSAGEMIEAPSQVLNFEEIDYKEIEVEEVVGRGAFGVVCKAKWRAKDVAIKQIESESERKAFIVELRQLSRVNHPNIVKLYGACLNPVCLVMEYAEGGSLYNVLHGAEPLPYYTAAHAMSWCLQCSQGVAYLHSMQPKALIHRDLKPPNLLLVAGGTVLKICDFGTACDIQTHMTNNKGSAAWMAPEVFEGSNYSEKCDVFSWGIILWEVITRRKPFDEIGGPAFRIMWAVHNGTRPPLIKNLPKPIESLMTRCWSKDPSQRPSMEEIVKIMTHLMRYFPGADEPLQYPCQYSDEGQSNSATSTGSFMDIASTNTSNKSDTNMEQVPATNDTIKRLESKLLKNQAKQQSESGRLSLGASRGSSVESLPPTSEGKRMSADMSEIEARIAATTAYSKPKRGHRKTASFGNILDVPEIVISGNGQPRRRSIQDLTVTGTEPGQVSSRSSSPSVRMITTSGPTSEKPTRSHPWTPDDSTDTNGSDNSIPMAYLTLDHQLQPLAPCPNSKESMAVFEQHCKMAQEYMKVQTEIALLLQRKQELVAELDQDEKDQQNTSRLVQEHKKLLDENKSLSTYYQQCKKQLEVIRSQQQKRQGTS

[16] = target: T3, Mitogen-activated protein kinase kinase kinase 7 (Homo sapiens); settings: at 10 µM
[17] = target: T4, Serine/threonine-protein kinase TAO2 (Homo sapiens) (UniProt Q9UL54); settings: at 1 µM
T4 sequence (whole entry): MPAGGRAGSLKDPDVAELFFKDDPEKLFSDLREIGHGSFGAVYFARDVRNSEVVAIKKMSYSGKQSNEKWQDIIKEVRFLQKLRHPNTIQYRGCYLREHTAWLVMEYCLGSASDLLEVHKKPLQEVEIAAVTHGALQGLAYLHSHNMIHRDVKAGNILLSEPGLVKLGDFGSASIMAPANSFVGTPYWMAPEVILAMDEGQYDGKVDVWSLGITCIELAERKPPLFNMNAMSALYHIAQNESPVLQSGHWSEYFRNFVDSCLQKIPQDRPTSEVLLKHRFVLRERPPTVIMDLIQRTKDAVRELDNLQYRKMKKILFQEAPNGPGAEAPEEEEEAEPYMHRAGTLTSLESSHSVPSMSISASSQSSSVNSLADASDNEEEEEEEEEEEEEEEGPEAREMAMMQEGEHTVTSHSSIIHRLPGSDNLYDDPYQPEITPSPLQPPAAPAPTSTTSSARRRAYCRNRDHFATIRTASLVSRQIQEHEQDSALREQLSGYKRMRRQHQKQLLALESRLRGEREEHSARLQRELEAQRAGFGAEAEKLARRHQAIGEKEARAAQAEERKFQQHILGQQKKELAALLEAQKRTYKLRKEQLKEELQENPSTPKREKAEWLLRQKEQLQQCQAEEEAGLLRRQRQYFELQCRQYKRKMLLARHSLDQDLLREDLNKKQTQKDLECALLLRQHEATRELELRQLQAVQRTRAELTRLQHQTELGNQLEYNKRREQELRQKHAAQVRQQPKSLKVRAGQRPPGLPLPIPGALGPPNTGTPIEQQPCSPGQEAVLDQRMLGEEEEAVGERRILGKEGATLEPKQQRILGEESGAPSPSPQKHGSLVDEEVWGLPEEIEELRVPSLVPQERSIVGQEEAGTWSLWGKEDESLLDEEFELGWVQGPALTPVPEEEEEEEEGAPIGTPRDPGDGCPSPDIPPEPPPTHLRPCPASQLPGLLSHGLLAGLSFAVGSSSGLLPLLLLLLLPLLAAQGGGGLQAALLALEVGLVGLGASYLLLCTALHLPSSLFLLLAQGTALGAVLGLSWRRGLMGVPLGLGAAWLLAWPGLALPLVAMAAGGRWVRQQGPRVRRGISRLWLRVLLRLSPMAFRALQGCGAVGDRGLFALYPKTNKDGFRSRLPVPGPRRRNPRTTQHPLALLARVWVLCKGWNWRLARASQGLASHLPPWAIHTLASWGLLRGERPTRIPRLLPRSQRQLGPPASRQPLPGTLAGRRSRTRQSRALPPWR

[18] = target: T4, Serine/threonine-protein kinase TAO2 (Homo sapiens); settings: at 10 µM
[19] = target: T5, Serine/threonine-protein kinase TAO3 (Homo sapiens) (UniProt Q9H2K8); settings: at 1 µM
T5 sequence (whole entry): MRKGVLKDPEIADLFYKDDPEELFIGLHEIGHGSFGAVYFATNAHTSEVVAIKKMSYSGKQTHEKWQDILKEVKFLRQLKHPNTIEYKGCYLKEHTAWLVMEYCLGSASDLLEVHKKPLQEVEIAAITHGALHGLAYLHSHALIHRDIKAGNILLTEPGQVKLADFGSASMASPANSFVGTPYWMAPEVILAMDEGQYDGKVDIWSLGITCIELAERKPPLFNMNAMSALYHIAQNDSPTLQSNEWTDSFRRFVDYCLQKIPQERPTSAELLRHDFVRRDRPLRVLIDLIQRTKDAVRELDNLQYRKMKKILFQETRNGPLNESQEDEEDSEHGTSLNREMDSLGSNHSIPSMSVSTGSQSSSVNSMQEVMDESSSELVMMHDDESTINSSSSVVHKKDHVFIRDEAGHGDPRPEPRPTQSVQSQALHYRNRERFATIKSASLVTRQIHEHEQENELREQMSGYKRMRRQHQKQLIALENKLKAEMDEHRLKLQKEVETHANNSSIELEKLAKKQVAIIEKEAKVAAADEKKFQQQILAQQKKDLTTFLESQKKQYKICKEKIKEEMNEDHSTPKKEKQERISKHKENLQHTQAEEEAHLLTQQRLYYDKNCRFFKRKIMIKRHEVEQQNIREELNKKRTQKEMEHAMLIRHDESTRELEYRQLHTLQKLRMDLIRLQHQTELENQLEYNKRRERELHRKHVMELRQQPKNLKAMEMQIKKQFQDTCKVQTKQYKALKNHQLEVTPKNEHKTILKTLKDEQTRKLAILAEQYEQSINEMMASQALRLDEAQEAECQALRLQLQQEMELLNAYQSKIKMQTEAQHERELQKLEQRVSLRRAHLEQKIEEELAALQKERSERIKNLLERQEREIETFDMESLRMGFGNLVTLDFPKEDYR

[20] = target: T5, Serine/threonine-protein kinase TAO3 (Homo sapiens); settings: at 10 µM

Chain of SRSF protein kinase 1 (Homo sapiens) (Q96SB4 whole entry): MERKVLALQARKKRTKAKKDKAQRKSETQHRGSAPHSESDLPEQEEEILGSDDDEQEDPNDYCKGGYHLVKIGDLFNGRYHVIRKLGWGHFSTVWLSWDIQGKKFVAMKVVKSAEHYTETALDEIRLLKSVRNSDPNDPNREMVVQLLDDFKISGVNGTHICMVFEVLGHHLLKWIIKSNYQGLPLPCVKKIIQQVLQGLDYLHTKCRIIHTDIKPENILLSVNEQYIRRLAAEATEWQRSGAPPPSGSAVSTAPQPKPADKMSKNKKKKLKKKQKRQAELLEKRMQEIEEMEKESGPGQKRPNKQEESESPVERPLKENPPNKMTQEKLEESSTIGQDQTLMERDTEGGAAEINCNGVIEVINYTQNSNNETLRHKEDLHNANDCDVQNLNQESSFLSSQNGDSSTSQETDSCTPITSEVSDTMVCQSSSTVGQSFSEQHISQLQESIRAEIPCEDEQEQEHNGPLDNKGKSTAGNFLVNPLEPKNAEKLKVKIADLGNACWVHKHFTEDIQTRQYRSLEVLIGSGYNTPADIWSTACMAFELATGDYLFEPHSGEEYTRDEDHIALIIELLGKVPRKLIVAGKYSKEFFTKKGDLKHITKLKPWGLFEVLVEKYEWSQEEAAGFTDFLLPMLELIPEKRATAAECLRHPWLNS
Chain of Serine/threonine-protein kinase SIK1 (Homo sapiens) (P57059 whole entry): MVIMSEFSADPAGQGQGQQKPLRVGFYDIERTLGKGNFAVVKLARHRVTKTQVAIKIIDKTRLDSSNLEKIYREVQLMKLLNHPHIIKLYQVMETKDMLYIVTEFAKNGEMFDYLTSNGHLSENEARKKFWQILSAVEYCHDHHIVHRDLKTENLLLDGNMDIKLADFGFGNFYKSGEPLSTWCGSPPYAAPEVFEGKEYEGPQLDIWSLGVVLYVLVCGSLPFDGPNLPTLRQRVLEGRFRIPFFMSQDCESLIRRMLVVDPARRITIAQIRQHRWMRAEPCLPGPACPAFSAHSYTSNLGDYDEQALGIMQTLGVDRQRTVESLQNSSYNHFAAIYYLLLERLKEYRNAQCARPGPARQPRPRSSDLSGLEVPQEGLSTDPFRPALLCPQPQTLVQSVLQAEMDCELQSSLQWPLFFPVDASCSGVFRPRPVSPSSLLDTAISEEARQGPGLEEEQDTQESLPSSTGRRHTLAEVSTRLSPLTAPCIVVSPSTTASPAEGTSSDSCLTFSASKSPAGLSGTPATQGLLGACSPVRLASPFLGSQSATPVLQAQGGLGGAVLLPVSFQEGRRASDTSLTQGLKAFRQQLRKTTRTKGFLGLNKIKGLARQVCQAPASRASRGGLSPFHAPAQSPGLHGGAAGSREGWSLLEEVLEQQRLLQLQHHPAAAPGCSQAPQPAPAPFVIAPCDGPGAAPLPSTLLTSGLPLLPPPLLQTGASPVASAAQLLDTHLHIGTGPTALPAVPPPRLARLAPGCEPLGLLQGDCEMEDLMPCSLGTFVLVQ

O=C1Cc2c([nH]c3ccc([N+](=O)[O-])cc23)-c2ccccc2N1
residual activity [1]: 68%
residual activity [2]: 105%
residual activity [3]: 54%
residual activity [4]: 30%
residual activity [5]: 51%

N#C/C(=C\c1ccc(O)c(O)c1)C(=O)NCc1ccccc1
residual activity [1]: 1%
residual activity [2]: 100%
residual activity [6]: 127%
residual activity [7]: 71%
residual activity [5]: 82%

CC(C)(C)n1nc(Cc2cccc3ccccc23)c2c(N)ncnc21
residual activity [1]: 49%
residual activity [2]: 103%
residual activity [8]: 101%
residual activity [9]: 99%
residual activity [10]: 94%
residual activity [11]: 92%
residual activity [12]: 100%
residual activity [13]: 103%
residual activity [14]: 95%
residual activity [6]: 104%
residual activity [7]: 71%
residual activity [15]: 86%
residual activity [16]: 78%
residual activity [3]: 87%
residual activity [4]: 50%
residual activity [17]: 90%
residual activity [18]: 42%
residual activity [19]: 92%
residual activity [20]: 41%
residual activity [5]: 78%

O=C(c1cc2cc(O)ccc2[nH]1)c1cc2cc(O)ccc2[nH]1
residual activity [1]: 8%
residual activity [2]: 81%
residual activity [8]: 79%
residual activity [10]: 71%
residual activity [11]: 83%
residual activity [12]: 62%
residual activity [14]: 78%
residual activity [6]: 82%
residual activity [7]: 46%
residual activity [15]: 62%
residual activity [16]: 23%
residual activity [3]: 70%
residual activity [4]: 28%
residual activity [17]: 80%
residual activity [18]: 32%
residual activity [19]: 66%
residual activity [20]: 22%
residual activity [5]: 16%

COc1ccc2c(c1)c(C1=C(c3c[nH]c4ccccc34)C(=O)NC1=O)cn2CCCN(C)C
residual activity [1]: 34%
residual activity [2]: 97%
residual activity [8]: 56%
residual activity [11]: 71%
residual activity [12]: 22%
residual activity [6]: 113%
residual activity [7]: 69%
residual activity [15]: 82%
residual activity [16]: 53%
residual activity [4]: 33%
residual activity [18]: 28%
residual activity [19]: 82%
residual activity [20]: 37%
residual activity [5]: 59%

NC(=O)Nc1sc(-c2ccc(F)cc2)cc1C(N)=O
residual activity [1]: 5%
residual activity [2]: 105%
residual activity [8]: 78%
residual activity [9]: 102%
residual activity [10]: 75%
residual activity [11]: 89%
residual activity [12]: 63%
residual activity [13]: 101%
residual activity [14]: 73%
residual activity [17]: 39%
residual activity [18]: 6%
residual activity [19]: 61%
residual activity [20]: 16%
residual activity [5]: 35%

Nc1n[nH]c2nc3ccccc3nc12
residual activity [1]: 72%
residual activity [9]: 94%
residual activity [10]: 82%
residual activity [11]: 98%
residual activity [12]: 83%
residual activity [13]: 99%
residual activity [14]: 68%
residual activity [15]: 91%
residual activity [16]: 74%
residual activity [4]: 75%
residual activity [17]: 93%
residual activity [18]: 85%
residual activity [5]: 78%

COc1ccc(COc2ccc(Cc3cnc(N)nc3N)cc2OC)cc1
residual activity [1]: 111%
residual activity [6]: 118%
residual activity [17]: 100%
residual activity [18]: 79%
residual activity [5]: 61%
